Records with an inconclusive call do not appear. Where a call stands in place of a potency, no number is given. Calls of active or inactive are those of the source. Calls come from the whole dose curve.
Potency is the fitted concentration of half-maximal effect.

This assay is described as follows: qHTS assay to identify small molecule agonists of H2AX - cell viability counter screen (AID 1224847). Note: nearly all actives have a fitted effect of over 30% in size. The conditions noted are these: CHO-K1 viability, CellTiter-Glo luminescence, 3 h; series mostly up to 154 µM. An excerpt: National Center for Advancing Translational Sciences [NCATS]
NIH Chemical Genomics Center [NCGC]
U.S. Environmental Protection Agency [EPA]
National Institutes of Environmental Health Sciences [NIEHS]
National Toxicology Program [NTP]
U.S. Food and Drug Administration [FDA]
HTRF phospho-H2AX (Ser139) assay (Cisbio Bioassays, US) enables the quantitative detection of the histone variant H2AX when phosphorylated on serine 139. When double-stranded DNA breaks, either by ionizing radiation or endogenous physiological processes, H2AX becomes phosphorylated at Ser139. This phospho-Ser139 serves as a sensitive biomarker for the detection of such breaks, localizing the site of DNA repair. So, HTRF phospho-H2AX Ser139 is a pertinent assay to study genome stability, the cell cycle, DNA repair, and it serves as a biomarker for cancer, and to understand aging. Wild type CHO-K1 cells were used to identify the inducers of Phospho-H2AX Ser 139 from the Tox21 compound collections. Also cytotoxicity of the Tox21 10K compound library against the CHO-K1 cell line was tested by measuring the cell viability using CellTiter-Glo assay (Promega, Madison, WI).
Tox21 Assay Protocol Summary:
The CHO-K1 cells suspended in culture medium containing 10% FBS were dispensed at 1000 cells/ 3 ul/well in 1536-well white wall/solid bottom plates (Greiner Bio-One North America, NC) using a Multidrop Combi (Thermo Fisher Scientific Inc., Waltham, MA). After the assay plates were incubated at 37C overnight, 23 nl of compounds at 15 concentrations (from 5-48 columns) or positive control (from 1 to 4 columns) were transferred to the assay plates using a Pintool station (Wako, San Diego, CA) into each well resulting in a final DMSO concentration of 0.76%. After 3hr incubation at 37C, 3 uL/well CellTiter-Glo luminescent cell viability reagent (Promega Corporation, Madison, WI) was added using a Flying Reagent Dispenser (FRD) (Aurora Discovery, CA). After incubation at room temperature for 30 min, the luminescence intensity was read using a ViewLux plate reader (PerkinElmer, Waltham, MA).
For `CN(C)CCO`, the Potency result is “inactive”.

Regarding `O=C1CCCN1`, the Potency result is “inactive”.

Take `Nc1ccc(Cc2ccc(N)cc2)cc1`: the Potency result was “inactive”.

Consider `O=C(O)c1ccccn1`, for which the Potency result is “inactive”.

For `[O-][Cl+2]([O-])O`, the Potency result was “inactive”.

For `Oc1ccccc1Cl`, the Potency result is “inactive”.

Regarding `CCCCCCCCCCCC#N`, the Potency result is “inactive”.

On to `CCCCOC(=O)c1ccccc1C(=O)OCCCC`, for which the Potency result was “inactive”.

On to `CNC(=O)Oc1ccccc1OC(C)C`, for which the Potency entry is “inactive”.

For `CC1OC(C)OC(C)O1` (stereo not given), the Potency entry is “inactive”.

Consider `Cc1cccc([N+](=O)[O-])c1`, for which the Potency result was “inactive”.

`CCOP(=S)(OCC)Oc1cnc2ccccc2n1`: the Potency result was “inactive”.

On to `CCC[CH2][Sn]([Cl])([Cl])[Cl]`, for which the Potency entry is “inactive”.

Consider `O=c1[nH]c(=O)[nH]c(=O)[nH]1`, for which the Potency result was “inactive”.

Consider `C#CCN(C)[C@H](C)Cc1ccccc1`, for which the Potency result was “inactive”.

In the case of `C=CCO`, the Potency entry is “inactive”.

As to `CCCCCOC(=O)c1ccccc1C(=O)OCCCCC`, the Potency entry was “inactive”.

Regarding `CC(C)OC(=O)Nc1ccccc1`, the Potency entry was “inactive”.

With `Cc1ccc(N)cc1Cl`, the Potency entry is “inactive”.

On to `CCC[N+](=O)[O-]`, for which the Potency entry was “inactive”.

`O=S(=O)(c1ccc(Cl)cc1)c1cc(Cl)c(Cl)cc1Cl`: the Potency was 89.6 µM (active).

With `CC(C)=C[C@@H]1[C@@H](C(=O)OCc2coc(Cc3ccccc3)c2)C1(C)C`, the Potency entry was “inactive”.

As to `NCC(O)c1ccc(O)cc1` (stereo not given), the Potency result was “inactive”.

Consider `CCCC1COC(Cn2cncn2)(c2ccc(Cl)cc2Cl)O1` (stereo not given), for which the Potency was 115 µM (active).

As for `CC(C)C1(C)N=C(c2nc3ccccc3cc2C(=O)O)NC1=O` (stereo not given), the Potency result is “inactive”.

On to `CC(C)N1C(=O)c2ccccc2NS1(=O)=O`, for which the Potency result is “inactive”.

Consider `Cc1ccc(N)cc1N`, for which the Potency result was “inactive”.

With `C=CC(N)=O`, the Potency entry is “inactive”.

As to `COP(N)(=O)SC` (stereo not given), the Potency entry was “inactive”.

For `CN(C)[C@@H]1C(=O)C(C(N)=O)=C(O)[C@@]2(O)C(=O)C3=C(O)c4c(O)cccc4[C@@](C)(O)[C@H]3C[C@@H]12`, the Potency result was “inactive”.

On to `Clc1ccc(Cl)cc1`, for which the Potency entry is “inactive”.

In the case of `Cc1ccc([N+](=O)[O-])cc1C`, the Potency result is “inactive”.

On to `c1ccc(OP(Oc2ccccc2)Oc2ccccc2)cc1`, for which the Potency entry was “inactive”.

`OC(O)C(Cl)(Cl)Cl`: the Potency result is “inactive”.

`CON(C)C(=O)Nc1ccc(Cl)c(Cl)c1`: the Potency entry was “inactive”.

On to `CC(C)C#N`, for which the Potency result was “inactive”.

Consider `CC(C)(Cl)Cl`, for which the Potency result was “inactive”.

Take `Clc1cccc(Cl)c1Cl`: the Potency entry was “inactive”.

As for `O=NN1CCCCCCC1`, the Potency result is “inactive”.

Turning to `C1CN2CCN1CC2`, the Potency entry was “inactive”.

The record behind these values is PubChem BioAssay (Tox21).
